Measured values: PubChem BioAssay (Tox21)
Inconclusive results are not listed. Active and inactive are the calls of the source. Unless noted, calls come from the whole dose curve; as a rule, active = well fitted curve in the direction sought with a large enough effect in the repeat runs; inconclusive = weak or mixed curves; inactive = no such curve, though single readings can be large; an effect the other way counts as inactive or inconclusive.

How the values were obtained:
[1] = qHTS assay to identify small molecule antagonists of the estrogen related receptor (ERR) signaling pathway from Tox21 library - cell viability counter screen (AID 1224834); note: nearly all actives have a fitted effect of over 30% in size
Procedure, shortened: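 Viability readout (CellTiter-Fluor fluorescence, 30 min at 37 C) multiplexed with the ERR assay; cells treated 17.5 h at 37 C with compounds delivered in DMSO.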

[2] = target: Luciferin 4-monooxygenase (Photinus pyralis) (UniProt P08659); experiment: qHTS assay to identify small molecule inhibitors of firefly luciferase (AID 1224835); note: nearly all actives have a fitted effect of over 25% in size
Chain of Luciferin 4-monooxygenase (Photinus pyralis) (P08659 whole entry, looked up): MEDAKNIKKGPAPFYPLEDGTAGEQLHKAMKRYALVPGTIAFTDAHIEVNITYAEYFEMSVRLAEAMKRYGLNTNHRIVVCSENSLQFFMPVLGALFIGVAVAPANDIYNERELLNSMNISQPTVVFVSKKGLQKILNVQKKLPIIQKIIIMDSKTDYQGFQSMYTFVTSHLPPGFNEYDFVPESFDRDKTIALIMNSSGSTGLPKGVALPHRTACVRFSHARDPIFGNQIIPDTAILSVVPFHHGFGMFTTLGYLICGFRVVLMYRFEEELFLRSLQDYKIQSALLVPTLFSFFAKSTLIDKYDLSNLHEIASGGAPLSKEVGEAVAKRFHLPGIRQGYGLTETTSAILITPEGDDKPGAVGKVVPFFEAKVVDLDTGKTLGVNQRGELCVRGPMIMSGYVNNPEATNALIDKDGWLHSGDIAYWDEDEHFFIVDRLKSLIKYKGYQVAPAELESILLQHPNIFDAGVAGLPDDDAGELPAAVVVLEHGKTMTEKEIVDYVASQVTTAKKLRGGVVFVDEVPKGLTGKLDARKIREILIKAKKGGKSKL
Procedure, shortened: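 Inhibition of purified Photinus luciferase is measured by luminescence. Substrate levels (D-luciferin, ATP) sit at their KM values. Each compound is tested in a concentration series.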

[3] = qHTS assay to identify small molecule agonists of the constitutive androstane receptor (CAR) signaling pathway - cell viability counter screen (AID 1224836); note: nearly all actives have a fitted effect of over 45% in size
Procedure, shortened: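 Compound titrations (15 concentrations) went onto HepG2-CYP2B6-hCAR cells 4 h after seeding, alongside PK11195 at a final 0.75 uM; a 23 h, 37 C/5% CO2 incubation preceded CellTiter-Fluor viability measurement.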

[4] = qHTS assay to identify small molecule antagonists of the estrogen related receptor signaling pathway with the pleiotropic PPARgamma coactivator (PGC) from Tox21 10K library - cell viability counter screen (AID 1224840; active = well fitted cell-killing curve with a large enough effect in the repeat runs, not every such curve was filed as active; note: nearly all actives have a fitted effect of over 40% in size)
Procedure, shortened: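 Compounds in DMSO, alongside positive and negative controls, were pinned onto PGC/ERR cells (2,000 per well). Exposure lasted 17.5 hours at 37 C, followed by a 30-minute CellTiter-Fluor incubation and fluorescence reading.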

[5] = qHTS assay to identify small molecule antagonists of the estrogen related receptor signaling pathway with the pleiotropic PPARgamma coactivator (PGC) from Tox21 10K library (AID 1224841; call rule not given here; note: actives are mostly falling curves and most rising ones were filed inactive; nearly all actives have a fitted effect of over 50% in size)
Procedure, shortened: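 Compound exposure ran 18 hours at 37 C in PGC/ERR cells (2,000/well) that had first rested 6 hours in a 37 C/5% CO2 incubator. Luciferase activity was then detected with One-Glo after a 30-minute room-temperature step.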

[6] = qHTS assay to identify small molecule agonists of the estrogen related receptor signaling pathway with the pleiotropic PPARgamma coactivator (PGC) from Tox21 10K library (AID 1224842); note: nearly all actives have a fitted effect of over 15% in size
Procedure, shortened: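 Luminescence from One-Glo (30 min, room temperature) measured after PGC/ERR cells had 18 h at 37 C with pinned compound (23 nL in DMSO). Cells had been seeded at 2,000 per well and pre-incubated 6 h.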

[7] = target: Thyrotropin receptor (Homo sapiens) (UniProt P16473); experiment: qHTS assay to identify small molecule agonists of the thyroid stimulating hormone receptor (TSHR) signaling pathway (AID 1224843; calls by dose curve; note: nearly all actives have a fitted effect of over 45% in size)
Chain of Thyrotropin receptor (Homo sapiens) (P16473 whole entry, looked up): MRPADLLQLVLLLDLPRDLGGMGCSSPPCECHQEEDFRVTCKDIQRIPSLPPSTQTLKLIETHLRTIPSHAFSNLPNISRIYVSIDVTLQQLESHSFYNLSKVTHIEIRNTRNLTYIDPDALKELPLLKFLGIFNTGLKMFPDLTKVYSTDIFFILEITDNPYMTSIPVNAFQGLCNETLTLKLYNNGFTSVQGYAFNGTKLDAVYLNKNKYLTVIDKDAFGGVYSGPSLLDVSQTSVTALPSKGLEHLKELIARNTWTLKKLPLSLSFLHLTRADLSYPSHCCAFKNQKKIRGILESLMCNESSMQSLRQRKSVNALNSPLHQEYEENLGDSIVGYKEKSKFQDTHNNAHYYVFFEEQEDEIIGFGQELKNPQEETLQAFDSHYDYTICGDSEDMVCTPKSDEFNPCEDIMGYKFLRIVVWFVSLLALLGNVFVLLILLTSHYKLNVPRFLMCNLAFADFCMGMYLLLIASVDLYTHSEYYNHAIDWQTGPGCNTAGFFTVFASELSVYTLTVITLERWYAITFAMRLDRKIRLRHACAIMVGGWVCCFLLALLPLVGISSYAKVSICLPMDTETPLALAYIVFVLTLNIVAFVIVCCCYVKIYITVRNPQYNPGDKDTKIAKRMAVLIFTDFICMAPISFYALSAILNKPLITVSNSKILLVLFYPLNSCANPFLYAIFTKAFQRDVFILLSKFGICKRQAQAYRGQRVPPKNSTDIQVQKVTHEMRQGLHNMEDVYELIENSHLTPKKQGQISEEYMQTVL
Procedure, shortened: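 Screening of the Tox21 10K collection used HEK293 cells engineered with TSHR at 800 cells per well. After a 30-min room-temperature compound exposure, HTRF cAMP reagents were added and fluorescence recorded 1 h later.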

[8] = qHTS assay to identify small molecule agonists of the hypoxia (HIF-1) signaling pathway (AID 1224846; active = well fitted activation curve with a large enough effect in the signal ratio in the repeat runs, not every such curve was filed as active; the % refers to the signal ratio)
Procedure, shortened: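 Measured by blue/green FRET after loading CCF4-AM: beta-lactamase expressed from a hypoxia response element in ME-180 cells. Test agents were delivered in DMSO and left 17 hrs; cells had been plated 5 hrs earlier in low-serum (0.5% dialyzed FBS) medium.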

[9] = qHTS assay to identify small molecule agonists of H2AX - cell viability counter screen (AID 1224847; calls by dose curve; note: top concentration of the series differs between compounds; nearly all actives have a fitted effect of over 30% in size)
Procedure, shortened: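 Read-out: CellTiter-Glo luminescence, 30 min RT. Cells: wild-type CHO-K1, 1000/well, 10% FBS, plated overnight at 37C. Treatment: 15 concentrations, 3 hr, 37C, 0.76% DMSO.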

[10] = qHTS assay to identify small molecule antagonists of the estrogen related receptor (ERR) signaling pathway from Tox21 library (AID 1224848); note: nearly all actives have a fitted effect of over 50% in size
Procedure, shortened: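 Antagonist-mode screen of the Tox21 10K library in an NTP-provided ERR reporter cell line; 18 h compound exposure at 37 C, luminescence measured with ONE-Glo.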

[11] = qHTS assay to identify small molecule agonists of the estrogen related receptor (ERR) signaling pathway from Tox21 library (AID 1224849; calls by dose curve; note: nearly all actives have a fitted effect of over 15% in size); conditions: ERR reporter cell line, ONE-Glo luciferase, 18 h; at 92.4 µM (top of the series) unless noted
Procedure, shortened: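 We plated ERR reporter cells, waited 6 h, added compounds in DMSO by pin tool and incubated them 18 h at 37 C. ONE-Glo was then added and luminescence read after 30 min.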

[12] = qHTS RealTime-Glo MT Cell Viability Assay in HepG2 cells - 24 hour (AID 1224867); note: nearly all actives have a fitted effect of over 50% in size
Procedure, shortened: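 Compound treatment began 5 h after plating HepG2 cells (600/well) with NanoLuc luciferase and prosubstrate. Plates stayed at 37 C for 40 h; luminescence was captured at six time points, 0 h through 40 h.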

[13] = qHTS RealTime-Glo MT Cell Viability Assay in HEK293 cells - 32 hour (AID 1224868); note: top concentration of the series differs between compounds; nearly all actives have a fitted effect of over 50% in size
Procedure, shortened: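 Quantitative high-throughput screen of the Tox21 10K library in HEK293: cells and RealTime-Glo reagents plated together, compound added at 5 h, luminescence monitored through 40 h at 37 C.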

[14] = A CellTox Green Cytotoxicity Assay to monitor cytotoxicity in HEK293 cells - 0 hour (AID 1224869); note: nearly all actives have a fitted effect of over 50% in size
Procedure, shortened: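 Each value comes from one timepoint of a single continuous run in which HEK293 cells with CellTox Green were exposed to compound for up to 40 h at 37 C, dye fluorescence rising with cell death.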

[15] = qHTS RealTime-Glo MT Cell Viability Assay in HepG2 cells - 40 hour (AID 1224870); note: nearly all actives have a fitted effect of over 50% in size
Procedure, shortened: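 Real-time viability: cells seeded at 600 per well together with NanoLuc and cell-permeant prosubstrate, compounds added after 5 h incubation. Luminescence tracked at 0, 8, 16, 24, 32 and 40 h of exposure.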

[16] = target: Nuclear receptor subfamily 1 group I member 3 (Homo sapiens) (UniProt Q14994); experiment: qHTS assay to identify small molecule antagonists of the constitutive androstane receptor (CAR) signaling pathway (AID 1224838);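 note: HepG2 cells stably expressing hCAR with CYP2B6 luciferase reporter stimulated by CITCO; nearly all actives have a fitted effect of over 40% in size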
Chain of Nuclear receptor subfamily 1 group I member 3 (Homo sapiens) (Q14994 whole entry, looked up): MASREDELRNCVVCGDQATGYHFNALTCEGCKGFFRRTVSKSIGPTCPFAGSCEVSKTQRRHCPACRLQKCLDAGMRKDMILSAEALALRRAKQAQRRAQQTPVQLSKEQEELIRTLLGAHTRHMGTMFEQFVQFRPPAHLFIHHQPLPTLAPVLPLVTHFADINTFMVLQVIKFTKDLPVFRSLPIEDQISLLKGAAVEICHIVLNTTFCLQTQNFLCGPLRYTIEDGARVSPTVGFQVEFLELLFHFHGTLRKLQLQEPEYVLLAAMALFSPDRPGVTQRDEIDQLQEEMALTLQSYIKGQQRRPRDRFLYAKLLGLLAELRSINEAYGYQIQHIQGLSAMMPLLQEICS
Procedure, shortened: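 Quantitative HTS in double-stable HepG2-CYP2B6-hCAR cells. After 4 h plating, cells get compound (15 concentrations) and CITCO at 50 nM final, incubate 24 h at 37 C, then ONE-Glo luminescence is read.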

[17] = target: Nuclear receptor subfamily 1 group I member 3 (Homo sapiens) (UniProt Q14994); experiment: qHTS assay to identify small molecule agonists of the constitutive androstane receptor (CAR) signaling pathway (AID 1224839);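 note: HepG2 cells stably carrying human CAR and a CYP2B6 luciferase reporter; nearly all actives have a fitted effect of over 15% in size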
Procedure, shortened: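 In this screen, CAR-driven CYP2B6 promoter activity is measured by luminescence in HepG2-CYP2B6-hCAR cells after 24 h with test compounds and 0.75 uM PK11195 (final concentration).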

[18] = qHTS assay to identify small molecule agonists of the hypoxia (HIF-1) signaling pathway - cell viability counter screen (AID 1224844; calls by dose curve; note: nearly all actives have a fitted effect of over 50% in size)
Procedure, shortened: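 Luminescent ATP content (CellTiter-Glo, 30 min, room temperature) served as the viability measure in HRE-bla ME-180 cells exposed to compounds for 17 hrs in low-serum medium (0.5% dialyzed FBS).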

[19] = qHTS assay to identify small molecule agonists of H2AX (AID 1224845; active = well fitted activation curve with a large enough effect in the signal ratio in the repeat runs, not every such curve was filed as active; the % refers to the signal ratio; note: potency is the fitted concentration of half-maximal effect)
Procedure, shortened: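 Phospho-H2AX Ser139 measured by HTRF (ex 320 nm; em 665 and 620 nm) after 24 hr antibody incubation. Compounds, 15 concentrations, 0.76% DMSO, were applied to CHO-K1 cells for 3hr at 37C before lysis.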

[20] = qHTS assay to identify small molecule antagonists of the constitutive androstane receptor (CAR) signaling pathway - cell viability counter screen (AID 1224837); note: nearly all actives have a fitted effect of over 45% in size
Procedure, shortened: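 Fluorescence from CellTiter-Fluor served as the viability signal. Human hepatoma HepG2 cells stably bearing hCAR and CYP2B6-2.2kb received compound plus CITCO (50 nM final) for 23 hr.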
% is set by controls: 0 for no effect and ±100 for the full control effect.

C=C(C)[C@@H]1CC=C(C=O)CC1
inactive: Potency [1] | Potency [2] | Potency [3] | Potency [4] | Potency [5] | outcome [6] | Potency [7] | outcome [8] | Potency [9] | Potency [10] | activity change, positive = activation [11] -5.19% | Potency [12] | Potency [13] | Potency [14] | Potency [15]

CCN(CC)C(C)C(=O)c1ccccc1 (centres undefined)
inactive: Potency [1] | Potency [2] | Potency [3] | Potency [16] | Potency [17] | Potency [4] | Potency [7] | Potency [18] | Potency [19] | outcome [8] | Potency [9] | Potency [12] | Potency [13] | Potency [14] | Potency [15]

O=C1OC(c2ccc(O)c(S(=O)(=O)O)c2)(c2ccc(O)c(S(=O)(=O)O)c2)c2c(Br)c(Br)c(Br)c(Br)c21
inactive: Potency [1] | Potency [2] | Potency [3] | Potency [20] | Potency [4] | Potency [7] | Potency [19] | outcome [8] | Potency [9] | Potency [12] | Potency [13] | Potency [14] | Potency [15]

CC(C=O)Cc1ccc2c(c1)OCO2 (centres undefined)
inactive: Potency [1] | Potency [2] | Potency [3] | Potency [16] | Potency [17] | Potency [4] | Potency [7] | Potency [18] | Potency [19] | outcome [8] | Potency [9] | Potency [12] | Potency [13] | Potency [14] | Potency [15]

COc1cc(OC)nc(Sc2cccc(Cl)c2C(=O)O)n1
inactive: Potency [1] | Potency [2] | Potency [3] | Potency [16] | Potency [17] | Potency [4] | Potency [5] | outcome [6] | Potency [7] | Potency [18] | Potency [19] | outcome [8] | Potency [9] | Potency [10] | activity change, positive = activation [11] 0.33% | Potency [12] | Potency [13] | Potency [14] | Potency [15]

N#CCCC#N
inactive: Potency [1] | Potency [2] | Potency [3] | Potency [20] | Potency [4] | Potency [18] | Potency [19] | outcome [8] | Potency [9] | Potency [12] | Potency [13] | Potency [14] | Potency [15]

Cc1cc(C)c(C(=O)P(=O)(C(=O)c2c(C)cc(C)cc2C)c2ccccc2)c(C)c1
inactive: Potency [1] | Potency [2] | Potency [3] | Potency [16] | Potency [17] | Potency [4] | Potency [5] | outcome [6] | Potency [7] | Potency [18] | Potency [19] | outcome [8] | Potency [9] | Potency [10] | activity change, positive = activation [11] -2.99% | Potency [12] | Potency [13] | Potency [14] | Potency [15]

c1cc2c(c(N3CCNCC3)c1)OCCO2
inactive: Potency [1] | Potency [2] | Potency [3] | Potency [20] | Potency [4] | Potency [7] | Potency [18] | Potency [19] | outcome [8] | Potency [9] | Potency [12] | Potency [13] | Potency [14] | Potency [15]

C[N+](=O)[O-]
inactive: Potency [1] | Potency [2] | Potency [3] | Potency [4] | Potency [5] | outcome [6] | Potency [7] | Potency [18] | Potency [19] | outcome [8] | Potency [9] | Potency [10] | activity change, positive = activation [11] 6.34% | Potency [12] | Potency [13] | Potency [14] | Potency [15]

O=[N+]([O-])c1ccc2c3c(cccc13)CC2
inactive: Potency [1] | Potency [2] | Potency [3] | Potency [4] | Potency [7] | Potency [18] | outcome [8] | Potency [9] | Potency [12] | Potency [13] | Potency [14] | Potency [15]

CCCSC(=O)N(CCC)CCC
inactive: Potency [1] | Potency [2] | Potency [3] | Potency [16] | Potency [17] | Potency [4] | Potency [7] | Potency [18] | Potency [19] | outcome [8] | Potency [9] | Potency [13] | Potency [14] | Potency [15]

CC(C)CC#N
inactive: Potency [1] | Potency [2] | Potency [3] | Potency [20] | Potency [4] | Potency [7] | Potency [19] | outcome [8] | Potency [9] | Potency [12] | Potency [13] | Potency [14] | Potency [15]

C#C[C@]1(O)C=C[C@H]2[C@@H]3CCC4=CC(=O)CC[C@@H]4[C@H]3CC[C@@]21CC
active: Potency [19] 19.6 µM
inactive: Potency [1] | Potency [2] | Potency [3] | Potency [20] | Potency [4] | Potency [9] | Potency [12] | Potency [14] | Potency [15]

OC(c1ccccc1)(c1ccccc1)C1CCNCC1
inactive: Potency [1] | Potency [2] | Potency [3] | Potency [20] | Potency [4] | Potency [7] | Potency [18] | Potency [19] | Potency [9] | Potency [12] | Potency [13] | Potency [14] | Potency [15]

CN(C)CCc1ccc(O)cc1
inactive: Potency [1] | Potency [2] | Potency [3] | Potency [16] | Potency [17] | Potency [4] | Potency [5] | outcome [6] | Potency [7] | Potency [18] | Potency [19] | outcome [8] | Potency [9] | Potency [10] | activity change, positive = activation [11] 5.13% [at 42.5 µM] | Potency [12] | Potency [14] | Potency [15]

O=P(O)(Oc1ccccc1)Oc1ccccc1
inactive: Potency [1] | Potency [2] | Potency [3] | Potency [16] | Potency [17] | Potency [4] | Potency [7] | Potency [18] | Potency [19] | outcome [8] | Potency [9] | Potency [12] | Potency [13] | Potency [14] | Potency [15]

Cc1ncsc1CCCl
inactive: Potency [1] | Potency [2] | Potency [3] | Potency [20] | Potency [4] | Potency [7] | Potency [18] | Potency [19] | outcome [8] | Potency [9] | Potency [12] | Potency [13] | Potency [14] | Potency [15]
